# Only some compounds are listed: those with a hit (about 1.2% of all), similar ones and a draw of the others.
# Avidin bead fluor – compound fluoresces at 488/530 nm on avidin beads. compound fluorescence 488/530 nm, flow cytometry; hits give high values. fluorescence (KMESF) at 10 µM. 220,000 tested, 0.38% active; in the data active = fluorescence above about 47
# RGS16-Gao – regulators of human RGS16-Galphao interaction. O15492+P09471. AID 1441. 220,000 tested, 0.38% active. binding response (% of control), % at 10 µM. bead-based flow cytometry RGS16-Galphao binding, fluorescence; actives lie on both sides; call rule not given here;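 note: Galphao activated by GDP with aluminum fluoride before binding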
# GSH bead fluor – GSH bead compound fluorescence profile; GSH beads flow cytometry, compound fluorescence 488/530 nm; hits give high values; fluorescence (KMESF) at 10 µM; 190,000 tested, 0.25% active; in the data active = fluorescence above about 89;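 note: glutathione beads carrying GST-tagged Bcl family fusion proteins plus one bare bead set; values are compound well signal with DMSO vehicle wells as background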
# RGS8-Gao – regulators of human RGS8-Galphao interaction; P09471; AID 1423; multiplexed bead flow cytometry, RGS8-Galphao binding; actives lie on both sides; 220,000 tested, 0.34% active; response (percent of control binding), % at 10 µM; in the data active = response below about 60% or above about 140%; inactive = in between;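 note: Galphao activated as the GDP aluminium fluoride complex binding bead-coupled RGS8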
# Target sequence (P09471 whole entry, looked up): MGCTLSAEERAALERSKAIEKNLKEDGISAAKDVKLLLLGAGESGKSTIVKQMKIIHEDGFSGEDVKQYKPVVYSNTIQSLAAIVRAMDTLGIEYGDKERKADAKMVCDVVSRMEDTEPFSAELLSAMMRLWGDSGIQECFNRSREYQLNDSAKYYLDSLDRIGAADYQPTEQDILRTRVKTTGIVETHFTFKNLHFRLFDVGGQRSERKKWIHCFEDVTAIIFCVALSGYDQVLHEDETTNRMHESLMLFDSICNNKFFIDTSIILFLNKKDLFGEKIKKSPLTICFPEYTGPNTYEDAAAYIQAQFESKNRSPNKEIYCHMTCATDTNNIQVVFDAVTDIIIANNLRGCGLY
# RGS4-Gao reg – modulates binding of RGS4 to human Galphao. P09471. Multiplexed bead flow cytometry; actives lie on both sides. binding response (% of control), % at 10 µM. 220,000 tested, 0.33% active; in the data active = binding response below about 49% or above about 150%; inactive = in between;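 note: fluorescent Galphao activated with aluminum fluoride binding bead-coupled RGS4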
# RGS7-Gao – human RGS7-Galphao interaction regulation. P09471. Multiplexed bead flow cytometry, RGS7-Galphao binding; actives lie on both sides. binding response (% of control), % at 10 µM. 220,000 tested, 0.35% active. AID 1439; in the data active = binding response below about 49% or above about 150%; inconclusive = no clear call, values can overlap the other calls; inactive = in between;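 note: fluorescent Galphao held in activated GDP-AlF4 state binding bead-coupled RGS7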
# * = called active by the depositor; ? = inconclusive; nt = not tested or not shown.
SMILES,Avidin bead fluor,RGS16-Gao,GSH bead fluor,RGS8-Gao,RGS4-Gao reg,RGS7-Gao
Cc1ccnc(SCc2cc(=O)c(OC(=O)c3ccc(Cl)c([N+](=O)[O-])c3)co2)n1,10,62,-2,87,91,99
O=C1Nc2ccccc2N(O)N1c1ccc(S(=O)(=O)Nc2ccccn2)cc1,64*,119,32,113,115,128
CSc1ccccc1NC(=O)CN(C)CC(=O)Nc1c(F)cccc1F,58*,105,11,103,132,121
CCn1c(C)c(P(c2ccccc2)c2ccccc2)[n+]2ccccc12,25,117,11,106,105,108
Cc1ccc(NC(=O)c2cccc(OCc3c(C)noc3C)c2)cc1,8,103,10,103,100,99
COC(=O)c1ccccc1NS(=O)(=O)c1ccc(F)cc1,22,104,29,100,99,101
CCOC(=O)C(C)n1cnc2c(nnn2Cc2ccc(C)cc2)c1=O (configuration not stated),49*,100,27,98,103,112
COc1ccc(CCN2C(=O)c3ccccc3C2(O)c2ncc[nH]2)cc1OC (configuration not stated),4,101,146*,98,95,95
COc1ccccc1NC(=O)Cn1nnc2sc3c(c2c1=O)CC(C)(C)OC3,3,99,nt,99,96,?
C=C1c2cccc(O)c2C(O)=C2C(=O)[C@]3(O)C(O)=C(C(N)=O)C(=O)[C@@H](N(C)C)[C@@H]3[C@@H](O)[C@H]12,5,96,21,101,92,105
COc1ccc(CNC(=O)CCC(=O)Nc2nnc(CC(C)C)s2)cc1,4,105,nt,103,103,?
COC(=O)CCNS(=O)(=O)c1ccc2ccccc2c1,66*,76,6,90,106,130
CCCn1nnc(NC(=O)c2cccc(OCC(C)C)c2)n1,7,102,264*,101,101,104
CC(=O)N(c1ccccc1C)C1CCCC1,2,105,6,102,101,100
C=CCNC(=O)COC(=O)c1ccc(Sc2nncn2C)c([N+](=O)[O-])c1,86*,110,5,103,107,136
CCN1C(=O)[C@H]2[C@H]3[C@H](O)[C@H](O)C/C(=N\OC[C@@H](C)[C@H](OCc4ccccc4)C(C)C)[C@@H]3CC[C@H]2C1=O,8,116,20,107,101,100
O=C(Nc1nc2c(s1)CCCC2=O)c1cnccn1,8,101,269*,102,99,96
CCCCCCc1cc2cc(-c3nnc(-c4ccccc4OC)o3)c(=O)oc2cc1O,5,109,248*,102,88,93
Cc1ccc(-c2ccc(CCC(=O)O)n2Cc2ccco2)cc1,49*,96,13,98,95,100
CCOC(=O)c1[nH]c(C)c(C(=O)Nc2ccccc2F)c1C,108*,105,25,97,102,127
COC(=O)CNC(=O)COC(=O)c1cc(Cl)cc(Cl)c1N,31,100,22,98,100,102
CCCN1C(=O)c2ccc(C(=O)Nc3cc(C)on3)cc2C1=O,9,102,17,102,100,99
O=c1oc2cc(O)ccc2cc1-c1nc2c(s1)CCc1ccccc1-2,5,105,159*,98,99,97
CN1C(=O)/C(=C/C=C2\SCCN2C)SC1=S,11,102,24,101,101,99
COc1ccc(S(=O)(=O)N2CCN(C(=O)COc3ccc4c(C)cc(=O)oc4c3)CC2)cc1,10,100,11,103,105,101
SMILES,Avidin bead fluor,RGS16-Gao,GSH bead fluor,RGS8-Gao,RGS4-Gao reg,RGS7-Gao
O=C(CCCOc1ccc(Cl)cc1Cl)N1CCCc2ccccc21,4,18,250*,100,88,96
CCCC(=O)OCC(=O)Nc1cc(C(C)(C)C)nn1-c1ccccc1,14,118,91*,103,118,112
Cc1ccc2ccc(S(=O)(=O)n3nc(C)cc3C)cc2c1,54*,109,27,103,108,120
CCOC(=O)Cc1csc(NC(=O)NC2(C(F)(F)F)Oc3ccc(Cl)cc3O2)n1 (configuration not stated),6,93,251*,97,95,94
CC(=O)c1cc(F)c(N2CCN(C(=O)COc3ccc(F)cc3)CC2)cc1C,5,103,93*,105,103,104
OCCC1CN(Cc2ccc3c(c2)CCO3)CCN1Cc1ccc(F)cc1 (configuration not stated),5,99,18,97,93,108

# High-throughput results from PubChem BioAssay.
